Shown are actives, neighbours in structure and some others; about 6.6% of the full set was active somewhere.
MK inhibit = inhibitors of Streptococcus pneumoniae mevalonate kinase. purified MK, PK/LDH-coupled NADH absorbance 340 nm. inhibition, % at 10 µM. hit rate 0.48% among 65,000;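 active = ranked among the strongest by inhibition in the single 10 µM screen, a fixed top-ranked set picked for dose follow-up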
Fluor 339 460 = intrinsic fluorescence of library compounds, ex339/em460 – biochemical, MLSMR library, data from DPM-DC assay, artefact control, profiling panel; hit rate 5.5% among 65,000; fluorescence fold increase at 10 µM; compound autofluorescence, ex339/em460 nm, NADH buffer; hits give high values; 1 = no-compound wells, NADH background; AID 709;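 active = at 10 µM, mean starting fluorescence two-fold or more over control wells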;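 also: signal is the first read of a kinetic run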
PMK inhibit = blocks S. pneumoniae phosphomevalonate kinase; purified PMK, PK/LDH-coupled NADH absorbance 340 nm; hit rate 0.49% among 65,000; inhibition, % at 10 µM;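 active = top-ranked compounds by inhibition in the single 10 µM screen, taking a fixed number of the strongest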;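 also: 0% = full reaction with DMSO carrier and 100% = background rate without enzyme reaction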
Spn DPM-DC inh = inhibitors of Streptococcus pneumoniae diphosphomevalonate decarboxylase. AID 556. calls only at 10 µM. purified DPM-DC, PK/LDH coupled NADH fluorescence. hit rate 0.49% among 65,000;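 active = the 320 compounds with the highest percent inhibition in the single-dose primary screen, excluding strongly autofluorescent ones, cut at about 32% in these data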;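 also: kinetic rate of NADH fluorescence loss reporting ADP formed by the decarboxylase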
NADH enzymes = blocks coupling enzymes of NAD/NADH assays; coupled PK/LDH NADH assays, four targets; IC50, µM (doses to about 10 µM), for inactives: top-dose inhibition; hit rate 0.02% among 65,000; AID 774;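 active = single-dose screening hits from any of four coupled enzyme assays that gave an IC50 when retested across doses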;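 also: the DPM-DC format reads NADH fluorescence rather than 340 nm absorbance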
* marks the source's active call; other numbers are inactive results; i = inactive; ? = inconclusive; . = no result shown; + = active, no number.

SMILES	MK inhibit	Fluor 339 460	PMK inhibit	Spn DPM-DC inh	NADH enzymes
Cc1ccc(-n2nc3c(c2NC(=O)c2c(-c4ccccc4Cl)noc2C)CS(=O)(=O)C3)c(C)c1	1	1.1	25*	i	9%
COc1ccc(NC(=O)c2oc3ccccc3c2NC(=O)c2ccc(OC)c(OC)c2)c(OC)c1	0	5*	13	.	7%
COc1cc(OC)cc(C(=O)NCC(=O)N2CCC(C)CC2)c1	0	1.1	0	i	0%
CCN1CCN(c2ncc(C(=O)Nc3ccccc3C(=O)OC)c3ccccc23)CC1	12	1.5	10	i	11%
Cc1cc(C(=O)OCC(=O)N2CCN(c3ccccc3)CC2)c2ccccc2n1	2	1.1	18	i	7%
COc1cc2c(cc1OC)-c1cc(N3CCCc4ccccc43)nc(=O)n1CC2	14	1.1	0	i	6%
CC(C)Cn1cc(C(=O)NCCCN2CCCC2=O)c2c3ccccc3n(C)c2c1=O	7	3.9*	17	i	14%
Cc1cccc(S(=O)(=O)c2c(N)n(/N=C/c3cccnc3)c3nc4ccccc4nc23)c1	15	3.7*	9	.	12%
Cc1cc(C)c2c(N)c(C(=O)N3CCCCCC3)sc2n1	0	2.2*	0	i	7%
Cc1ccc(-n2cc(C(C)(C)C)[nH]c2=S)cc1	9	1.1	5	i	5%
COC(=O)c1cc(CSc2nnc(NC3CCCCC3)s2)oc1C	3	1.1	17	i	7%
Cc1ccc(Cn2c(NCCCn3ccnc3)nc3c2c(=O)n(C)c(=O)n3C)cc1	12	1.1	8	i	7%
O=c1c2ccccc2nc2n1CCCCN2	3	3.8*	9	.	6%
Cc1cccn2c(=O)c3cc(C#N)c(=NC(=O)c4ccncc4)n(Cc4ccco4)c3nc12	11	2.7*	13	.	3%
Cc1cc(-n2c(C)cc(C(=O)COc3ccc4ccc(=O)oc4c3)c2C)no1	0	4.2*	12	.	6%
CCOC(=O)N1CCN(C(=O)c2ccc(CN(c3ccccc3)S(C)(=O)=O)cc2)CC1	9	1.1	0	i	3%
O=c1c2ccccc2nc2n1CCC2	86*	1.1	23	i	?
O=C(CSc1nc2[nH]ncc2c(=O)n1-c1ccccc1Br)NCc1ccco1	8	1	11	i	3%
Oc1cccc(/C=N/c2c(-c3ccco3)nc3ccccn23)c1	5	2.1*	21	.	13%
COc1cc2c(cc1NC(=O)CSc1nnnn1-c1ccccc1)oc1ccccc12	6	2.2*	5	i	4%
O=S(=O)(c1cccc(-c2cn3cccnc3n2)c1)N1CCCCCC1	5	3.6*	12	.	9%
O=C(NCCCN1CCOCC1)c1ccc(CS(=O)(=O)Cc2ccc(Cl)cc2)o1	0	1.1	20	i	7%
O=c1c2cn[nH]c2[nH]c(=S)n1-c1ccccc1F	4	0.97	16	i	7%
CC1CN(c2nc3c(c(=O)n(C)c(=O)n3C)n2Cc2c(F)cccc2Cl)CC(C)O1 (stereo unspecified)	7	1.1	6	i	4%
COCCNC(=O)CN(C(=O)CCC(=O)Nc1nccs1)c1ccccc1OC	4	1.1	5	i	3%
SMILES	MK inhibit	Fluor 339 460	PMK inhibit	Spn DPM-DC inh	NADH enzymes
COc1cc(NC(=O)c2ccc(-c3ccc(Br)cc3)o2)ccc1NC(=O)C(C)C	5	3.8*	4	.	5%
NC(=O)c1ccsc1NC(=O)COC(=O)c1ccccc1NCc1ccco1	0	2.1*	0	.	0%
Nc1cccc(-n2nncc2-c2ccccc2)c1	13	1.1	12	i	9%
COC(=O)c1ccccc1NC(NC(=O)c1ccco1)C(=O)c1ccc(C)cc1 (stereo unspecified)	6	1.1	13	i	8%
COc1ccc(C)cc1S(=O)(=O)N(CC(=O)N1CCCC1)c1ccccc1	4	1.1	12	i	5%
COc1ccc2nc(/N=C(\N)NC(=O)C(C)(C)C)nc(C)c2c1	2	2	6	i	7%
COC(=O)C1(C)Nc2ccccc2C(=O)N1c1ccccc1OC (stereo unspecified)	5	2.1*	25	.	15%
Cc1cccc(N(CC(=O)NC2CCCC2)C(=O)CCCC(=O)Nc2ccccn2)c1	0	1.1	17	i	6%
CCOC(=O)C1CCCCN1Cc1ccccc1C(F)(F)F (stereo unspecified)	5	1.1	0	i	2%
COC(=O)CN(c1ccc(F)cc1)S(=O)(=O)c1ccc2c(c1)OCCO2	8	1	0	i	3%
CCc1cc(-c2n[nH]c(C)c2-c2nc3ccccc3n2C)c(O)c(CN2CCN(C)CC2)c1O	5	1.1	10	i	5%
CCCCn1c(=NC(=O)c2ccc3c(c2)OCO3)c(C#N)cc2c(=O)n3cccc(C)c3nc21	4	2.3*	5	i	11%
COc1ccc(CN2CCN(C(=O)c3cc(OC)c(OC)c(OC)c3)CC2)cc1OC	62*	1.1	0	i	21%
COc1ccc(OC)c(C(=O)c2ccc(C(=O)N3CCCCC3)cc2)c1	7	1.1	0	i	2%
C=CCOC(=O)C1C(=O)CC(C)(O)C(C(=O)OCC=C)C1c1ccc(OCC)cc1 (stereo unspecified)	4	1.1	9	i	4%
Cc1[nH]n2c(=O)cc(C(C)(C)C)nc2c1-c1ccccc1	12	2.3*	13	i	16%
CC(C)(C)C(=O)/C(C#N)=c1\s/c(=C\c2ccncc2)c(=O)n1CCCN1CCOCC1	0	1.1	10	i	4%
COc1ccc(CN2CCN(C(=O)CN3C(=O)C4C5C=CC(C5)C4C3=O)CC2)c(OC)c1OC (stereo unspecified)	7	1.1	19	i	9%
CCC1(C)Cc2nc3sc(C(=O)O)c(N)c3cc2CO1 (stereo unspecified)	4	1.1	0	i	1%
CN(C)c1ccc(CNCCC2(O)CCOC(C)(C)C2)cc1 (stereo unspecified)	41*	1.1	61*	i	11%
CCN1CCN(C(=O)c2cc3cc4cc(OC)ccc4nc3s2)CC1	0	2.8*	20	i	8%
c1ccc2c(c1)[nH]c1c(N3CCN(C4CCCCC4)CC3)ncnc12	9	2.3*	0	.	5%
COc1nc(-c2ccc(C)cc2)ccc1-c1noc(-c2cccnc2)n1	0	3.5*	15	.	8%
CCOc1cc2[nH]c(=O)n(CCCC(=O)NCc3ccco3)c(=O)c2cc1OCC	1	2.3*	5	i	6%
Cn1c(C(=O)Nc2ccc3c(c2)OCO3)cc2c(=O)n(C)c3ccccc3c21	10	2.3*	7	.	4%
SMILES	MK inhibit	Fluor 339 460	PMK inhibit	Spn DPM-DC inh	NADH enzymes
COc1ccc(N=c2oc3cc(O)ccc3cc2C(=O)NCC2CCCO2)cc1 (stereo unspecified)	14	2.9*	14	i	18%
Cc1cc(C)c2c(=O)n(CC(=O)NCCCN3CCN(c4ccccc4F)CC3)sc2n1	27	1.3	8	+	11%
Cc1c(O)c(CN2CCCC(C)C2)cc2c3c(c(=O)oc12)CCC3 (stereo unspecified)	6	2.5*	3	.	4%
Cc1cccc(Nc2n[nH]c(=S)s2)c1C	54*	1.1	0	+	29%
CCOc1ccc(N(Cc2cc3cc(OC)ccc3[nH]c2=O)S(C)(=O)=O)cc1	4	2.8*	5	i	12%
O=c1nc(-c2ccccc2)c2ccccc2[nH]1	10	2.7*	11	i	15%
